HCMV inh: inhibitors of human cytomegalovirus. activity change, negative = inhibition, % at 57.5 µM. HFF cells, HCMV-luciferase reporter, 72 h; hits give low values. 4.5% of 410,000 active. AID 1259415; in the data active = activity change below about -60%; inconclusive = no clear call, values can overlap the other calls; inactive = above about -39%
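Human foreskin fibroblasts infected with luciferase-reporter HCMV at MOI 1 PFU/cell, compounds at two doses. Luciferase measured 72 h post infection; normalized to buffer-only basal and Salinomycin (10uM) controls.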
VACV mCherry inh: vaccinia inhibition (mCherry reporter); 0.63% of 310,000 active; Potency, µM (titrated, usually from 36.5 µM), inactives show at the top dose activity change, negative = inhibition, usual class: inhibitors; Vaccinia virus mCherry reporter infection, fluorescence; calls by dose curve; tested in A549 cells; also: potency is read from the fitted curve at half-maximal effect; nearly all actives have a fitted effect of over 35% in size
VACV Venus inh: inhibitors of vaccinia virus (Venus reporter). Potency, µM (doses to about 36.5 µM), inactives show at the highest dose activity change, negative = inhibition, most hits filed as inhibitors. Vaccinia virus Venus reporter expression, fluorescence. 0.46% of 330,000 active; calls by dose curve; tested in A549 cells; also: potency is read from the fitted curve at half-maximal effect; nearly all actives have a fitted effect of over 30% in size
HCV inh: blocks hepatitis C virus | Huh7.5.1 HCVcc-Cre infection, luciferase reporter, 44 h | Potency, µM (highest dose often 41.8 µM), inactives show at the top dose activity change, negative = inhibition, hits mostly inhibitors | 3.4% of 340,000 active; active = well fitted inhibition curve with a large enough effect; inconclusive = small, poorly fitted or top-dose-only effect, or another doubt; inactive = no such curve, though single readings can be large or run the other way; also: potency is read from the fitted curve at half-maximal effect
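Cells (1,000/well) were plated 4 h before compound, then infected with HCVcc-Cre virus (~0.5 moi). After 44 h further culture, infection was read as luciferase luminescence following a 15 min substrate incubation at room temperature.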
FMDV inh: foot and mouth disease virus antiviral activity; Potency, µM (top dose mostly 57.9 µM), inactives show at the highest dose activity change, negative = inhibition, hits mostly inhibitors; 1.2% of 410,000 active; FMDV antiviral cell-based qHTS; AID 1159524; calls by dose curve; tested in HEK293T cells; also: read-out not given here; potency is read from the fitted curve at half-maximal effect; nearly all actives have a fitted effect of over 45% in size
Active calls of the source: *; i = inactive; ? = inconclusive; nt = no result shown; [ ] = remark or other dose. An excerpt weighted towards active compounds, which were near 7.3% of everything screened. % is scaled to controls: 0 for no effect and ±100 for the full control effect.

SMILES | HCMV inh | VACV mCherry inh | VACV Venus inh | HCV inh | FMDV inh
CC1CCCC(NC(=O)c2cccc(S(=O)(=O)N3CCOCC3)c2)C1C (configuration not stated) | -25.5 | -18.6% | -11.7% | nt | -12.2%
CC(C)[C@H]1COCCS(=O)(=O)N1Cc1ccc(Cl)cc1 | -25.5 | 25.1µM* | ? | 17.0% | 0.0%
N#C/C(=C\c1cn[nH]c1-c1ccccc1)C(=O)NC1CCCCCC1 | -37.4 | nt | nt | 25.1µM* | -12.4%
COc1ncc2nc(-c3cccs3)c(=O)n(-c3ccccc3)c2n1 | nt | nt | nt | nt | 12.1%
COc1cc(C(=O)Nc2ccc(NC(=O)c3cccc(Cl)c3)nc2)cc(OC)c1OC | -35.3 | ? | -17.8% | 3.98µM* | -21.1%
CNc1nc(-c2ccc([N+](=O)[O-])cc2)cs1 | -74.0* | nt | -19.1% | -13.4% | -18.7%
CCN(CC)C(=O)C1=C(C)N(Cc2ccccc2)C(=O)C(CC(=O)NCc2cccc3ccccc23)C1 (configuration not stated) | -16.5 | ? | -22.4% | nt | 0.0%
COc1ccc(NC(=O)N2CCCC3(CCN(C(=O)c4csnn4)CC3)C2)cc1 | nt | nt | nt | nt | -5.3%
COC(=O)c1c(NC(=O)c2cc(=O)c3ccc(C)c(C)c3o2)sc2c1CCCC2 | 5.0 | 4.8% | 1.3% | nt | -17.6%
S=C(NCc1ccccc1)NNc1nc2ccccc2[nH]1 | -70.1* | -15.8% | -20.3% | -2.5% | -4.2%
CC(C)(C)c1ccc(CSc2ccc(S(=O)(=O)N3CCOCC3)cn2)cc1 | ? | nt | nt | 10µM* | ?
COc1cccc(C(C)(O)c2nc(-c3ccc(C)c(C)c3)cs2)c1 (configuration not stated) | -32.1 | -0.1% | 1.9% | nt | ?
O=[N+]([O-])c1ccc(-c2csc(N3CCCCCC3)n2)cc1 | -23.9 | i | -8.5% | -22.4% | 13.0%
O=C(O)c1ccc(COc2ccc3ccccc3c2)o1 | 24.1 | nt | nt | 18.3% | -7.0%
Cc1nc(Cc2nnc(SC(C)C(=O)Nc3cccc(C#N)c3)o2)cs1 (configuration not stated) | nt | -14.1% | -12.7% | 0.7%[8.37 µM] | -10.4%
CCn1cc(CNC(=O)c2cc(-c3ccc(C)cc3)nc3ccc(Br)cc23)c(C)n1 | 25.0 | 1.0% | 6.7% | nt | 6.2%
CCCCOc1ccc(CN=C(N)N)cc1Cl | -20.2 | nt | nt | 10µM* | ?
COc1cc2c(cc1NC(=O)/C=C/c1ccc([N+](=O)[O-])cc1)oc1ccccc12 | -23.0 | 8.1% | 3.0% | -27.5% | -2.0%
C=CCn1c(SCC(=O)Nc2ccc(Br)cc2)nc(O)cc1=O | -100.1* | -13.5% | -10.3% | nt | -14.2%
Cc1cc(C)n(-c2ccc(C(=O)N3CCN(S(=O)(=O)c4ccc(OC(F)(F)F)cc4)CC3)cc2)n1 | 35.0 | ? | -28.3% | nt | ?
Cc1c(NS(=O)(=O)c2cccc(C(=O)Nc3cccc(F)c3)c2)c(=O)n(-c2ccccc2)n1C | -5.2 | -3.3% | -21.2% | ? | -16.1%
CC(=O)C1=C(C)N(Cc2ccccc2)C(=O)N[C@H]1c1cccc(C(F)(F)F)c1 | -69.1* | ? | -27.9% | ? | -4.2%
COc1ccc(C(C[N+](=O)[O-])c2c(-c3ccccc3)cc3ccccn23)c(OC)c1 (configuration not stated) | -71.3* | -15.6% | -6.6% | 3.5% | -7.9%
CCN(CC)S(=O)(=O)c1cccc(C(=O)N/N=C(\C)c2ccc(O)cc2O)c1 | -94.7* | ? | ? | 8.91µM* | -6.6%
Cc1c(Cl)cccc1NC(=O)NCCOCCn1c(=O)oc2ccccc21 | -4.6 | 4.5% | 0.9% | nt | -23.1%
SMILES | HCMV inh | VACV mCherry inh | VACV Venus inh | HCV inh | FMDV inh
COc1cccc(CNC(=O)N2CCN(S(=O)(=O)c3ccc(Cl)cc3)CC2)c1 | -60.7* | i | -3.4% | -6.3% | 12.2%
Clc1ccc(Cn2ccc(-c3ccc4c(c3)OCO4)n2)cc1Cl | 12.4 | nt | nt | 25.1µM* | 2.1%
COc1ccccc1CC(=O)N1CCCC1 | -7.2 | -12.9% | 5.3% | 20.3% | -16.4%
Cc1ccc(OCC(=O)Nc2ccccc2N2CCCC2)c(C)c1 | -62.5* | -3.0% | -4.1% | ? | -3.6%
Cc1cc(N2CCN(c3ccccc3)CC2)nc(-n2nc(C)cc2C)n1 | -33.9 | -29.9% | -12.9% | nt | ?
OC(Cc1ccc2ccccc2n1)c1c(Cl)cccc1Cl (configuration not stated) | nt | 7.7% | 1.1% | nt | nt
COc1cc(Cl)ccc1OC1(C)CCN(Cc2ccc(-c3ccccn3)cc2)C1 (configuration not stated) | -32.1 | i | -4.6% | nt | -19.2%
COc1ccc(C(CCNCc2ccc(OC(C)C)cc2)C(C)C)cc1 (configuration not stated) | -79.0* | -13.6% | -14.3% | ? | ?
Cc1nc2ccn(Cc3ccco3)c(=O)c2cc1C(=O)NCc1ccccc1 | ? | -5.3% | -6.6% | nt | 3.7%

Assay outcomes from PubChem.
